Only some compounds are listed: those with a hit (about 19% of all), similar ones and a draw of the others.
KB-3-1 cytotox: qHTS assay for MDR1-selective chemotherapeutics: Primary screen using the parental adenocarcinoma cell KB-3-1. KB-3-1 viability, CellTiter-Glo ATP luminescence, 72 h. Potency, µM (top dose mostly 46.1 µM), hits mostly cytotoxic. 1.4% of 400,000 active; note: nearly all actives have a fitted effect of over 60% in size
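Here the drug-naive KB-3-1 line serves as comparator for MDR sub-line selectivity; cells received compound titrations, 72 h at 37 °C, then CellTiter-Glo readout.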
DT40 TDP1 no CPT: qHTS for Inhibitors of human tyrosyl-DNA phosphodiesterase 1 (TDP1): qHTS in cells in absence of CPT. DT40 Tdp1-/- hTDP1 cells, no CPT, ATP luminescence, 48 h. 15% of 420,000 active. Potency, µM (top dose mostly 46.2 µM), most hits filed as inhibitors; note: nearly all actives have a fitted effect of over 55% in size
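Chicken DT40 Tdp1-/- cells stably complemented with human TDP1 were seeded at 400 cells/well with DMSO in place of 20 nM camptothecin. After compound pinning, cells grew at least 48 hr at 37 °C; viability read by CellTiter-Glo luminescence.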
HT1080 IDH1KD tx: qHTS for induction of synthetic lethality in tumor cells producing 2HG: qHTS for the HT-1080-IDH1KD cell line. HT-1080 IDH1 knockdown viability, ATP luminescence, 48 h. Potency, µM (top dose mostly 46.1 µM), hits mostly cytotoxic. 2% of 360,000 active. AID 686971, 2013
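Knockdown cells (IDH1KD HT-1080) received compounds 2 h after plating at 750 cells/well and were kept 48 h at 37 °C in 5% FBS RPMI. A CellTiter-Glo luminescence read gave % activity for curve fitting.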
KB-V1 cytotox: qHTS assay for MDR1-selective chemotherapeutics: Primary screen using the drug-selected MDR subline cells KB-V1 | KB-V1 MDR cells viability, CellTiter-Glo, 72 h | Potency, µM (highest dose often 46.1 µM), hits mostly cytotoxic | 3.4% of 400,000 active | AID 1347076, 2019; note: nearly all actives have a fitted effect of over 60% in size
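In this primary screen, KB-V1 cells overexpressing P-gp are incubated with library compounds (lowest to highest concentration) for 72 h at 37 degrees C before a luminescent ATP viability read.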
HT1080-NT tox: qHTS for induction of synthetic lethality in tumor cells producing 2HG: qHTS for the HT-1080-NT fibrosarcoma cell line; HT-1080-NT fibrosarcoma viability, CellTiter-Glo ATP luminescence, 48 h; Potency, µM (top dose mostly 46.1 µM), usual class: cytotoxic; 1.6% of 360,000 active;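 note: NT is the 2HG producing partner of a matched IDH1 knockdown line; nearly all actives have a fitted effect of over 55% in size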
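Luminescent CellTiter-Glo readout after 48 hours of compound exposure at 37 degrees C defined viability of HT-1080-NT cells. Activity was normalized to DMSO wells and cell-free media wells; concentration-response curves were fitted and assigned curve classes.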
TDP1 cell CPT: qHTS for Inhibitors of human tyrosyl-DNA phosphodiesterase 1 (TDP1): qHTS in cells in presence of CPT; chicken DT40 Tdp1-/-;hTDP1 cells + 20 nM CPT, ATP luminescence, 48 h; Potency, µM (top dose mostly 46.2 µM), most hits filed as inhibitors; 12% of 420,000 active; note: nearly all actives have a fitted effect of over 55% in size
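Chicken DT40 Tdp1-/- cells stably complemented with human TDP1 were seeded at 400 cells/well in medium containing 20 nM camptothecin, exposed to pin-transferred compounds, and grown at 37 °C for at least 48 hr. Viability was read as ATP luminescence.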
Hits are given with their value; . = inactive; ? = inconclusive; / = no result given; [ ] = dose if it differs, or a comment. Calls come from the whole dose curve; as a rule, active = well fitted curve in the direction sought with a large enough effect; inconclusive = small, poorly fitted or top-dose-only effect, or another doubt; inactive = no such curve, though single readings can be large; an effect the other way counts as inactive or inconclusive.

SMILES	KB-3-1 cytotox	DT40 TDP1 no CPT	HT1080 IDH1KD tx	KB-V1 cytotox	HT1080-NT tox	TDP1 cell CPT
COc1ccccc1CNC(=O)c1ccc2[nH]c(C)c(C)c2c1	/	.	/	/	/	.
Cc1ccc(Cn2c(C)c(CNCCCc3ccccc3)c(C(=O)O)c2C)cc1	.	?	/	.	/	?
Cc1nc(SCC(=O)Nc2sccc2C(N)=O)c2c(C)c(C)sc2n1	.	?	?	.	?	20.6µM
Cc1cccc(N2CCN(C(=O)Cn3nc(Cc4cccnc4)c4ccccc4c3=O)CC2)c1C	/	8.2µM	/	/	/	13µM
COc1ccc(S(=O)(=O)N2Cc3ccccc3CC2C(=O)Nc2cccc(C)c2)cc1OC (centres undefined)	.	9.2µM	/	.	/	?
CCOc1cc(CNCCc2ccc(S(N)(=O)=O)cc2)ccc1OCc1ccccc1	?	12µM	?	?	?	12µM
O=C(c1ccc(S(=O)(=O)Nc2ccc(F)cc2)cc1)N1CCN(C(=O)c2ccco2)CC1	.	12µM	?	.	.	13µM
Cc1cc(C(=O)CSc2nc3ccccc3n2C)c(C)n1C	.	?	.	.	.	?
CCOc1ccc(NC(=O)CCn2cccn2)cc1	.	.	/	.	/	.
Cc1ccc(-c2n[nH]c3c2C(c2ccc(C(C)(C)C)cc2)NC3=O)cc1 (centres undefined)	.	.	/	.	/	.
O=C(NC1CCC(=O)N(CCSc2ccccc2)CC1)OCc1ccccc1 (centres undefined)	.	16µM	.	?	.	?
CC(=O)N1CC(=O)N(Cc2ccccc2)/C(=C/c2ccccc2)C1=O	?	.	.	.	.	.
CCOC(=O)c1c(-c2ccccc2)oc2ccc(NS(=O)(=O)c3ccc(OC)cc3)cc12	/	3.3µM	/	/	/	4.6µM
Nc1nc(-c2ccccc2)nc2sc3c(c12)CCCC3	.	.	.	23µM	.	.
CCCc1cc(=O)[nH]c2nnc(SCC(=O)NCc3ccc4c(c3)OCO4)n12	.	.	.	.	.	.
CCC1=NN(C(=O)C(=O)Nc2ccc(OC)cc2)C(O)(C(F)(F)F)C1 (centres undefined)	.	.	5µM	.	8.9µM	.
Cn1c(/C(C#N)=C(\O)c2ccc([N+](=O)[O-])cc2)nc2ccccc21	.	18µM	.	.	.	?
Cc1csc(=Nc2ccccc2)n1Cc1ccco1	.	?	.	.	.	.
CN(CC(=O)Nc1ccc(S(=O)(=O)N2CCCC2)cc1)Cc1ccc(Cl)cc1	.	?	.	?	.	16µM
CCc1ccc(OCC(=O)N2CCN(c3ccccc3F)CC2)cc1	.	.	.	.	.	.
COC(=O)c1ccc2nc(-c3ccc(F)cc3)c(Cc3ccc(OC)cc3C)n2c1	.	?	?	.	?	?
CCc1ccc(Cn2c(CNS(=O)(=O)c3ccc(Cl)s3)nc3cccnc32)cc1	/	16µM	/	/	/	16µM
Cc1cccc(N(CC(=O)NC2CCCC2)C(=O)c2cc3cc4cccc(C)c4nc3s2)c1C	.	16.4µM	.	?	.	18.4µM
C[C@H](CO)N1C[C@H](C)[C@@H](CN(C)C(=O)c2cnccn2)Oc2cc(C#CCC3CCCC3)ccc2S1(=O)=O	.	?	.	.	.	?
COc1ccccc1C1=CN(Cc2ccccc2)CCC1=O	.	.	.	.	.	.
SMILES	KB-3-1 cytotox	DT40 TDP1 no CPT	HT1080 IDH1KD tx	KB-V1 cytotox	HT1080-NT tox	TDP1 cell CPT
CCOC(=O)N1CCN(C(=O)c2c[nH]c3ccc(S(=O)(=O)N(C)c4cccc(C)c4)cc3c2=O)CC1	.	.	.	.	.	.
CN1C(=O)CSc2ccc(NC(=O)N3CCc4ccccc43)cc21	.	?	.	16.4µM	.	?
COc1ccccc1CCn1c(=O)c(-c2ccc(F)c(F)c2)nc2cncnc21	/	.	/	/	/	.
CCN1CCN(C(=O)c2cnn3c(C(F)F)cc(-c4ccc(C)cc4)nc23)CC1	.	?	.	.	.	.
Cc1ccc(NC(=O)Cn2cnc3onc(-c4ccc(F)cc4)c3c2=O)c(Cl)c1	.	.	/	?	/	.
O=C(c1ccc([N+](=O)[O-])c(CS(=O)(=O)c2ccc(Cl)cc2)c1)N1CCCCC1	.	?	.	.	.	.
Cc1ccccc1Nc1cc(C(=O)NCC2CCCO2)c2ccccc2n1 (centres undefined)	.	?	.	.	.	18µM
COc1ccc(Cl)cc1-n1nnc(-c2nsc(NC(=O)c3ccccc3Cl)n2)c1C	.	.	/	.	/	.
Cc1ccc2c(c1)N(C(=O)CCC(=O)NCc1cccc(Cl)c1)CC(C)O2 (centres undefined)	.	16µM	.	.	.	?
CCCCn1c(N)c(N(CCOC)C(=O)CN(C)CC(=O)Nc2ccc(Cl)c(Cl)c2)c(=O)[nH]c1=O	.	?	.	.	.	18µM
CCC[C@H]1CN(c2ccc(OC)cc2)C(=O)[C@@H]1CC(=O)Nc1ccccc1	.	?	.	.	.	?
COc1ccc(NC(=O)NCCCN2CCC(Cc3ccccc3)CC2)cc1	.	?	.	?	?	?
C[N+](C)(C)CC/C=C1/c2ccccc2CSc2ccccc21	.	?	.	.	.	?
Cc1ccc(S(=O)(=O)N2CCN(c3nn(C)c(=O)n(C)c3=O)CC2)cc1C	?	?	.	?	.	7.31µM
O=C(Nc1nnc(-c2cccs2)o1)C1CC1	.	.	.	.	.	.
CCN(CC)CCNC(=O)c1cc(-c2cccnc2)nc2ccc(S(=O)(=O)N3CCC(C)CC3)cc12	.	?	.	.	.	?
CCOc1ccc(OCC)c(NC(=O)c2cnn(-c3ccc(F)cc3)c2-n2cccc2)c1	.	/	/	.	/	/
N#CC1=C(N)Oc2cc(O)ccc2C1c1cccnc1 (centres undefined)	?	.	.	?	.	.
O=C(O)CC1(CC(=O)Nc2cccc(C(=O)O)c2)CCCC1	.	.	.	.	.	.
CC1CCC/C(=C\Nc2ccc(O)cc2)C1=O (centres undefined)	.	?	.	.	.	21µM
FC(F)(F)c1cc(CO[C@@H]2CCCN[C@@H]2c2ccccc2)cc(C(F)(F)F)c1	.	13µM	23µM	.	?	?

Screening results from PubChem BioAssay.
